Compounds with a hit are over-represented: about 22% of the library has one in this group of screens.
CYP2C9 act: CYP2C9 (human) activation; P11712; recombinant CYP2C9, luciferin-H conversion, luminescence; stronger effect = higher value; factor 1 = untreated enzyme, 0 = blocked; activation factor at 5 µM; hit rate 1.4% among 96,000; AID 1024;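 active = activation factor of 2 or more for CYP2C9 at a 5 µM dose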
Target sequence (P11712 whole entry, looked up): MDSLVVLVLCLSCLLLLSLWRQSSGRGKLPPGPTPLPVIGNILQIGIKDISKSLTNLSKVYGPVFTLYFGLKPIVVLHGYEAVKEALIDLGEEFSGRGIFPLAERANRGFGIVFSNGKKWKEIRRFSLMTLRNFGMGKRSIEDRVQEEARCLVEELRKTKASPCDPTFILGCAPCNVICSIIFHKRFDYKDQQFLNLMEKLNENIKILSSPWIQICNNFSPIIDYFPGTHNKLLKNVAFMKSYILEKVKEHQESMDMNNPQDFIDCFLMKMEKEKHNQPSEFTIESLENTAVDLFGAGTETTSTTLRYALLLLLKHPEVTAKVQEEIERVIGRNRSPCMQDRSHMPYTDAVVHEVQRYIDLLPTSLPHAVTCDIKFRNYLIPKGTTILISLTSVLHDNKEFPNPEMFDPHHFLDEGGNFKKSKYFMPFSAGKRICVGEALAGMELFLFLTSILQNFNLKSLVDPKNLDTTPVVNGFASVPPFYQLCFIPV
CYP2C19 inh: human CYP2C19 inhibition; CYP2C19 Supersomes, luciferin-H EGE luminescence, 30 min; P33261; inhibition, % at 5 µM; hit rate 21% among 96,000;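 active = CYP2C19 inhibition above a set limit at 5 µM in the primary screen, cut at about 50% in these data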
CYP2C9 inhib: inhibitors of human CYP2C9 | P11712 | CYP2C9 Supersomes, luciferin-H conversion, luminescence | inhibition, % at 5 µM | hit rate 20% among 96,000 | AID 777;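 active = blocking of liver enzyme CYP2C9 beyond about 50% at 5 µM, limit read from the data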
Measles CPE: protection of cells from measles virus; AID 841; Measles virus-infected cells, CPE protection, absorbance; protection (pct of control), % at 4 µM; hit rate 1.5% among 140,000; in the data active = protection mostly above about 24%, no sharp cut-off; inactive = mostly below about 26%
CYP2C19 act: cytochrome P450 2C19 (human) activation; recombinant CYP2C19, luciferin-H EGE luminescence; stronger effect = higher value; 0 = fully inhibited enzyme, 1 = untreated enzyme; 96,000 tested, under 10 active; activation factor at 5 µM;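 active = activation factor of at least 2 at 5 µM in the primary screen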
Numbers stand for hits; . = inactive; / = no result given.

SMILES | CYP2C9 act | CYP2C19 inh | CYP2C9 inhib | Measles CPE | CYP2C19 act
CCOC(=O)C1CCN(C(c2cc(OC)c(OC)c(OC)c2)c2sc3nc(C)nn3c2O)CC1 (stereo not drawn) | . | . | . | . | .
N#CCC(=O)N/N=C/c1ccc(OS(=O)(=O)c2ccccc2)cc1 | . | . | . | . | .
Cc1ccc(C2NC(=S)NC3=C2C(=O)CC(C)(C)C3)cc1 (stereo not drawn) | / | / | / | . | /
Cn1c(NC(=O)CCC2CCCCC2)cc(=O)n(C)c1=O | . | 74 | 67 | . | .
CCOC(=O)c1cc(S(=O)(=O)N2CCN(C(=O)OCC)CC2)cn1C | . | . | . | . | .
O=c1c2cc(N3CCOCC3)ccc2[nH]c(=S)n1CCN1CCCC1 | . | . | . | . | .
CCC(C)c1ccccc1NC(=S)Nc1cccnc1 (stereo not drawn) | . | . | . | . | .
COc1ccc(C(=O)NC(C)(C)C)cc1S(=O)(=O)N1CCCC1 | . | . | 53 | . | .
CN(C)C(=O)Nc1cnc2ccccc2c1 | . | . | . | . | .
Cc1c(Cc2ccccc2)c(=O)oc2cc(OCc3nn[nH]n3)ccc12 | . | . | . | . | .
Cc1sc2nc(CSc3nc4ccccc4c(=O)n3CCCN3CCOCC3)[nH]c(=O)c2c1C | . | 71.1 | 70.1 | . | .
CCOc1nc(NCCc2ccc(OC)c(OC)c2)nc(N2CCN(c3ccc(OC)cc3)CC2)n1 | . | . | . | . | .
CC(C)NC(=O)CSCc1c(F)cccc1Cl | / | / | / | . | /
COc1ccc(S(=O)(=O)Nc2ccc(N(C)C(C)=O)cc2)cc1 | . | 93 | 83 | . | .
CCOC(=O)c1c(NC(=O)c2cnn3c2NC(c2cccc(OC)c2)CC3C(F)(F)F)sc2c1CCCC2 (stereo not drawn) | / | / | / | . | /
COc1ccc2[nH]c(=O)c(CN(Cc3ccccc3)Cc3nnnn3CC3CCCO3)cc2c1 (stereo not drawn) | . | 72 | . | . | .
CCOC(=O)C1CCN(Cc2ccc(F)c(Br)c2)CC1 | . | 63.0 | . | . | .
CC(Sc1ncnc2ccccc12)C(=O)Nc1ccc2c(c1)OCCO2 (stereo not drawn) | / | / | / | . | /
Cc1cc(-c2ccco2)n(-c2ccccc2)n1 | . | . | . | . | .
CC(CCc1ccccc1)NC(=O)c1ccc(C(=O)NC(C)CCc2ccccc2)cc1 (stereo not drawn) | . | . | . | . | .
CCCC1=C(C(=O)OCC)C(c2c(C)nn(-c3ccccc3)c2Cl)C(C#N)=C(N)O1 (stereo not drawn) | . | 50 | 55 | . | .
COc1cccc2cc(C(=O)N3CCN(C(=O)c4ccco4)CC3)c(=O)oc12 | . | . | . | . | .
Cc1nnc(Nc2ccc3c(c2)ncn3C)c2ccccc12 | . | 83.4 | . | . | .
O=C(Nc1cccc(F)c1)C1CCN(C(=O)c2ccc(Br)cc2)CC1 | . | 90.1 | 92.9 | . | .
COc1ccc(C2C(C#N)=C(N)N(Nc3ccccc3)C3=C2C(=O)CC(C)(C)C3)cc1C (stereo not drawn) | . | . | . | . | .
SMILES | CYP2C9 act | CYP2C19 inh | CYP2C9 inhib | Measles CPE | CYP2C19 act
Cc1cc(C)c2nc(C(F)(F)F)nc(NCCCN3CCOCC3)c2c1 | . | . | . | . | .
COCCSc1nnc(NC(=O)C(C)(C)C)s1 | . | . | . | . | .
CC(=O)Nc1ccc(-c2nnc(SCc3ccc(C)cc3)n2C)cc1 | . | . | . | . | .
Cc1ccc(S(=O)(=O)NCCc2ccc(S(N)(=O)=O)cc2)cc1 | . | . | . | . | .
CCc1ccc2[nH]c(=O)c(CN(CCCO)C(=O)NCc3ccccc3)cc2c1 | . | . | . | . | .
C=CCn1c(SCC(=O)c2ccc(O)c(O)c2)nnc1-c1ccccc1OC | . | 74.8 | . | . | .
COC(=O)c1cc(OC)c(OC)cc1NC(=O)c1ccc(OC)c(OC)c1 | . | . | . | . | .
CCn1nnc(-c2ccccc2NS(=O)(=O)c2ccc(S(=O)(=O)N3CCCCCC3)cc2)n1 | . | . | . | . | .
O=S(=O)(NCCOc1ccc(F)cc1)c1ccc2c(c1)OCCO2 | 2.4 | 91 | . | . | .
CCc1nc(N2CCOCC2)c(C#N)c2c1COC(C)(C)C2 | . | 60 | . | . | .
CCN(CC)C(=O)CSC1=C(C#N)C(c2ccco2)C(C(=O)OCCOC)=C(C)N1 (stereo not drawn) | / | / | / | . | /
Fc1ccc(COc2ccc(/C=N/n3cnnc3)cc2)cc1 | . | 91.5 | 92.4 | . | .
CCCCCOc1ccc(Cl)cc1CN1CCOCC1 | . | 90 | 54 | . | .
Cc1ccc(S(=O)(=O)NCCSc2nnnn2C)cc1 | . | . | . | . | .
COc1ccc(OC)c(N/C(=N\c2nc(C)cc(C)n2)NC(=O)c2ccco2)c1 | . | . | 56 | / | .
COc1ccc(S(=O)(=O)N(C)c2ccc(C(=O)NCCC(C)C)cc2)cc1 | . | 86 | 92 | . | .
O=C(NCc1ccco1)c1sc2cc(Cl)ccc2c1Cl | / | / | / | . | /
COC(=O)C1=C(C)OC(N)=C(C#N)C1c1cc(OC)c(OCC(N)=O)cc1Cl (stereo not drawn) | . | . | . | . | .
Cc1c(C(=O)NCC2CCCO2)sc2nc(-c3ccc(F)cc3)cn12 (stereo not drawn) | . | . | 55.1 | . | .
Cc1ccc(C)c(N(Cc2ccccc2F)S(C)(=O)=O)c1 | / | / | / | . | /
CC(C)(C)NC(=O)Cn1c(SCC(N)=O)nc2ccccc21 | . | . | . | . | .
CCOC(=O)C(=CNc1cc(C)nn1-c1ccccc1)C(=O)OCC | . | . | 63 | . | .
c1ccc(CCn2c(C3CC3)nc3ccccc32)cc1 | . | 97.9 | 66.5 | . | .
Cc1cc(Cl)ccc1OCCCC(=O)Nc1cccnc1 | . | 50 | . | . | .
CCCn1nnnc1SCC(=O)NCc1ccc2c(c1)OCO2 | . | 66 | 53 | . | .
SMILES | CYP2C9 act | CYP2C19 inh | CYP2C9 inhib | Measles CPE | CYP2C19 act
CCCc1cc(=O)oc2cc(C)cc(OC(=O)c3ccco3)c12 | . | . | . | . | .
CN1CCN(CP(=O)(N2CCOCC2)N2CCOCC2)CC1 | . | . | . | . | .
O=S(=O)(O)C1CCNCC1 | / | / | / | . | /
CC1(C)C2CCC1(CS(=O)(=O)Nc1ccc(S(=O)(=O)N3CCCC3)cc1)C(=O)C2 (stereo not drawn) | / | / | / | . | /
O=C(CCn1nc(-c2ccccc2)ccc1=O)N1CCN(c2ccccn2)CC1 | . | . | . | . | .
O=C(NN1C(=O)c2ccc3c4c(ccc(c24)C1=O)CC3)c1ccc(Br)cc1 | 3.5 | . | . | . | .
COC(=O)c1ccc(OCC(O)Cn2nnc3ccccc32)cc1 (stereo not drawn) | . | 81.3 | 82.3 | . | .
Cc1ccc(C(=O)C(C)OC(=O)c2cc3cc([N+](=O)[O-])ccc3oc2=O)cc1 (stereo not drawn) | . | . | 88 | . | .
N#Cc1cn(Cc2cccc(Cl)c2)c2ccccc12 | . | 93 | 93 | . | .
Cc1ccc(S(=O)(=O)NCCCn2ccnc2)cc1 | / | / | / | . | /
COc1ccc(C2C=C(c3ccc(C)cc3)Nc3ncnn32)cc1 (stereo not drawn) | . | . | . | . | .
O=C(c1ccccc1OCc1ccccc1Br)N1CCN(c2ncccn2)CC1 | . | 97 | 99 | . | .
C=C(C)CSc1nnc2n(C)c(=O)c3c4c(sc3n12)CCC4 | . | 55 | 56 | . | .
CCOC(=O)C1=C(C)N=C2c3ccccc3C(=O)C2C1c1ccc(C)cc1 (stereo not drawn) | . | . | 69 | . | .
O=C(COC(=O)[C@@H]1CCCN1C(=O)c1cccs1)NCCc1ccccc1 | . | 60 | . | . | .

Assay outcomes from PubChem.
